The full data set covers some 7,900 targets. This sample favours those with a hit. About 0.6% of all pairs of compound and target were hits.
What was measured:
Test in all cases: log2 fold change, soluble protein after heating vs DMSO (PISA); higher = thermal stabilisation; K562 cells, 10 uM, 30 min; active = over 0.2 and 3.5 SD of the protein, either way, in both replicates (recomputed)
bafetinib = compound: Cc1ccc(NC(=O)c2ccc(CN3CC[C@H](N(C)C)C3)c(C(F)(F)F)c2)cc1Nc1nccc(-c2cncnc2)n1 [bafetinib]
Procedure, shortened: (§1)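 Soluble protein was defined as the supernatant after 21,000xg for 90 min. It came from K562 cells at 2×10^6 cells/mL given 10 μM compound for 30 min, heated in aliquots for 3 min across 48°C-58°C, pooled, and extracted in PBS with 0.5% NP-40 at 4°C, and was quantified by TMTpro 16plex LC-MS/MS with equalised channel sums. Thermal stability against control samples, from duplicates, is reported as log2 fold change.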

[1] = compound: Cc1cccc(CC(=O)N2CCc3c2ccc(-c2cn(C)c4ncnc(N)c24)c3F)n1
Procedure, shortened: as §1

nilotinib = compound: Cc1cn(-c2cc(NC(=O)c3ccc(C)c(Nc4nccc(-c5cccnc5)n4)c3)cc(C(F)(F)F)c2)cn1 [nilotinib]
Procedure, shortened: as §1

[2] = compound: Cc1nc(Nc2n[nH]c3c2CN(C(=O)N[C@H](CN(C)C)c2ccccc2)C3(C)C)c2sccc2n1
Procedure, shortened: as §1

dasatinib = compound: Cc1nc(Nc2ncc(C(=O)Nc3c(C)cccc3Cl)s2)cc(N2CCN(CCO)CC2)n1 [dasatinib]
Procedure, shortened: as §1

[3] = compound: Cc1ncc(-c2ccnc(Nc3ccc(S(C)(=O)=O)cc3)n2)n1C(C)C
Procedure, shortened: as §1

[4] = compound: Cn1cc(-c2ccc3c(c2)CCN3C(=O)Cc2cccc(C(F)(F)F)c2)c2c(N)ncnc21
Procedure, shortened: as §1

[5] = compound: Cn1cc(-c2ccc3nnc(C(F)(F)c4ccc5ncccc5c4)n3n2)cn1
Procedure, shortened: as §1

tipifarnib = compound: Cn1cncc1[C@@](N)(c1ccc(Cl)cc1)c1ccc2c(c1)c(-c1cccc(Cl)c1)cc(=O)n2C [tipifarnib]
Procedure, shortened: as §1

mubritinib = compound: FC(F)(F)c1ccc(/C=C/c2nc(COc3ccc(CCCCn4ccnn4)cc3)co2)cc1 [mubritinib]
Procedure, shortened: as §1

[6] = compound: NC(=O)c1cnc(N[C@@H]2CCCC[C@@H]2N)nc1Nc1cccc(-n2nccn2)c1
Procedure, shortened: as §1

[7] = compound: NC1(c2ccc(-c3nc4ccn5c(=O)[nH]nc5c4cc3-c3ccccc3)cc2)CCC1
Procedure, shortened: as §1

[8] = compound: NCC(=O)Nc1ccc(-n2nc(C(F)(F)F)cc2-c2ccc3c(ccc4ccccc43)c2)cc1
Procedure, shortened: as §1

vorinostat = compound: O=C(CCCCCCC(=O)Nc1ccccc1)NO [vorinostat]
Procedure, shortened: as §1

citarinostat = compound: O=C(CCCCCCNC(=O)c1cnc(N(c2ccccc2)c2ccccc2Cl)nc1)NO [citarinostat]
Procedure, shortened: as §1

silmitasertib = compound: O=C(O)c1ccc2c(c1)nc(Nc1cccc(Cl)c1)c1ccncc12 [silmitasertib]
Procedure, shortened: as §1

[9] = compound: c1cc(OCCN2CCCCC2)cc(-c2n[nH]c3ccc(-c4nnc[nH]4)cc23)c1
Procedure, shortened: as §1

[10] = compound: NC(=O)Nc1cc(-c2cccc(F)c2)sc1C(=O)N[C@H]1CCCNC1
Procedure, shortened: as §1

entinostat = compound: Nc1ccccc1NC(=O)c1ccc(CNC(=O)OCc2cccnc2)cc1 [entinostat]
Procedure, shortened: as §1

[11] = compound: O=C1NC(=O)C(c2cnc3ccccn23)=C1c1cn2c3c(cc(F)cc13)CN(C(=O)N1CCCCC1)CC2
Procedure, shortened: as §1

Measured: log2 fold change

MMADHC (UniProt Q9H3L0)
inactive: bafetinib 0.038 | [1] 0.054 | nilotinib -0.068 | [2] -0.173 | dasatinib -0.155 | [3] 0.023 | [4] -0.138 | [5] -0.063 | tipifarnib 0.024 | mubritinib -0.005 | [6] 0.035 | [7] 0.014 | [8] 0.057 | vorinostat 0.157 | citarinostat 0.141 | silmitasertib 0.031 | [9] 0.031

NECTIN2 isoform 2 (UniProt Q92692)
inactive: bafetinib -0.64 | [1] 0.145 | nilotinib 0.129 | [2] -0.016 | dasatinib 0.001 | [3] 0.006 | [5] -0.129 | mubritinib -0.049 | [10] 0.072 | [6] 0.171 | [7] -0.194 | [8] 0.031 | entinostat -0.032 | vorinostat 0.087 | citarinostat 0.108 | silmitasertib -0.039 | [11] -0.495 | [9] 0.09

MSL1 (UniProt Q68DK7)
UniProt Q68DK7, sequence (Q68DK7 whole entry, looked up): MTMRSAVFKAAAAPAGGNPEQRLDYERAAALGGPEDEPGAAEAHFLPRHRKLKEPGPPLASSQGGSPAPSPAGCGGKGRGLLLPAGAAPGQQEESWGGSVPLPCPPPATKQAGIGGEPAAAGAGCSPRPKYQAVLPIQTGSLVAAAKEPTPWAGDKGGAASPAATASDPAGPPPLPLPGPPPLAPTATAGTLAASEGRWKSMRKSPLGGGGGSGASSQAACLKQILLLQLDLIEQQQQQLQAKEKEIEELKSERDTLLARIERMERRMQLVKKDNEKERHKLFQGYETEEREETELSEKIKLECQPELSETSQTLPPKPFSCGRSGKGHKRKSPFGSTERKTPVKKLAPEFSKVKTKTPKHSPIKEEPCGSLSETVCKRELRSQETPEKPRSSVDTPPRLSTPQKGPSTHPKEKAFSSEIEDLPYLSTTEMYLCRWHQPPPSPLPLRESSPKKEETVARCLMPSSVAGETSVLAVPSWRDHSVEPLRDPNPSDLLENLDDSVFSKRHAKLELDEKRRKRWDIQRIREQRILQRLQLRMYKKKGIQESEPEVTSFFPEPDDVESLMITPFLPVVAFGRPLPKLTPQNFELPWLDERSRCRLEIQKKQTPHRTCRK
inactive: bafetinib -0.056 | [1] 0.172 | nilotinib 0.004 | [2] 0.068 | dasatinib 0.014 | [3] -0.042 | [5] -0.019 | tipifarnib -0.065 | mubritinib 0.148 | [10] -0.032 | [6] -0.085 | [7] -0.024 | [8] -0.036 | entinostat 0.016 | vorinostat 0.104 | citarinostat 0.047 | silmitasertib -0.152 | [11] -0.153 | [9] 0.017

OGFOD2 (UniProt Q6N063)
inactive: bafetinib 0.009 | [1] 0.171 | nilotinib 0.004 | [2] -0.007 | dasatinib -0.04 | [3] -0.023 | [4] -0.011 | [5] 0.132 | mubritinib 0.092 | [6] 0.005 | [7] -0.151 | [8] -0.012 | vorinostat -0.313 | citarinostat 0.036 | silmitasertib 0.097 | [11] -0.073 | [9] -0.012

MYLK (UniProt Q15746)
UniProt Q15746, sequence (Q15746 whole entry, looked up): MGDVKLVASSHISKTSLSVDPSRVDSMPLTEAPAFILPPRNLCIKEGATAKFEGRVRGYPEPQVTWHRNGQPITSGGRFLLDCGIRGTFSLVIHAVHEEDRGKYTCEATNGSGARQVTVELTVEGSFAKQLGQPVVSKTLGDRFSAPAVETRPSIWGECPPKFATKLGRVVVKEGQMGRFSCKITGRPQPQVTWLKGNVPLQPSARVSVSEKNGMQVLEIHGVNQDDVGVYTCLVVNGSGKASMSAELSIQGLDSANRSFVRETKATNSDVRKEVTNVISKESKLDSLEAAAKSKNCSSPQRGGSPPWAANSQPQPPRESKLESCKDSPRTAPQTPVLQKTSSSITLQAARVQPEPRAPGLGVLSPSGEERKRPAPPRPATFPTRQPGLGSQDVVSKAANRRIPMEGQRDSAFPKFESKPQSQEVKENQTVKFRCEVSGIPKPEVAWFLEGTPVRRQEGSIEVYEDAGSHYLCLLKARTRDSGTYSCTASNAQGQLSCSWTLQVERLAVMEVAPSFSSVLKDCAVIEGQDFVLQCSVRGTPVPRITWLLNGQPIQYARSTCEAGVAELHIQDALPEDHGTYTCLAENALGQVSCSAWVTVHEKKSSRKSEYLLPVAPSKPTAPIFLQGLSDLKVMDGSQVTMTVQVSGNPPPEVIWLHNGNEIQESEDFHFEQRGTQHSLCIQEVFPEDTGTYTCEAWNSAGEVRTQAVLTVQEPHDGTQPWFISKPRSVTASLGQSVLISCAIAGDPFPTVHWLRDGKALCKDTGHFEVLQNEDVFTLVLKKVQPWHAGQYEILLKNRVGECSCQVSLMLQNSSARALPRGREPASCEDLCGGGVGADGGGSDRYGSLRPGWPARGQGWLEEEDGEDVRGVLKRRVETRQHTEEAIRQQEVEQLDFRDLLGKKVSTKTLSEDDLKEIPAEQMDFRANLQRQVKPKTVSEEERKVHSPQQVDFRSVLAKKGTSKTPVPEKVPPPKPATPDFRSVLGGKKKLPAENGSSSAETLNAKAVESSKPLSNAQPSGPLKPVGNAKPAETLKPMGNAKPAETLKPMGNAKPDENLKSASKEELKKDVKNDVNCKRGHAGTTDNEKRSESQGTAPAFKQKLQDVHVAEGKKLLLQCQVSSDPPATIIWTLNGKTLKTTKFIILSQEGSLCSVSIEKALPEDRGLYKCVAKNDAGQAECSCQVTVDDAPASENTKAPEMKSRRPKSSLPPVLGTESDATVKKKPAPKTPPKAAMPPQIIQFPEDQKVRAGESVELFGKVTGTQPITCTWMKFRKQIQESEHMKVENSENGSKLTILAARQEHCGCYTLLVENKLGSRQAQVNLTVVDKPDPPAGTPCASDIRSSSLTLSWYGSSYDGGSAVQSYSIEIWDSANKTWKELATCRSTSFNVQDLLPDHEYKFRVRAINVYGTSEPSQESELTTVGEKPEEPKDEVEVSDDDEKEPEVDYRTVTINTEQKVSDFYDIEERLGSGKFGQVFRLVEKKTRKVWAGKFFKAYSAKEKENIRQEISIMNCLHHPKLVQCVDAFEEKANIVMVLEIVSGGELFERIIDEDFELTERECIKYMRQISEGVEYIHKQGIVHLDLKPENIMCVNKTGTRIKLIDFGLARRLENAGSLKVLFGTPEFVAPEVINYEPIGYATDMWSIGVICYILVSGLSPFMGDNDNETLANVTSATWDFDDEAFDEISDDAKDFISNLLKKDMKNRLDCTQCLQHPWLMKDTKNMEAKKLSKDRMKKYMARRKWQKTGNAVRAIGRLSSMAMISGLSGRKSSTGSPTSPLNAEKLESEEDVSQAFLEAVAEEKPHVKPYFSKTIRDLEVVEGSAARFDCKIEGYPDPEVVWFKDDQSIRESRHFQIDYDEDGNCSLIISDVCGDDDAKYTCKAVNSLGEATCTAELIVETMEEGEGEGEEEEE
active: bafetinib 0.827 | nilotinib 0.856 | dasatinib 0.65
inactive: [1] -0.063 | [2] 0.147 | [3] 0.136 | [4] -0.107 | [5] -0.128 | tipifarnib 0.047 | mubritinib 0 | [10] -0.063 | [7] -0.064 | [8] -0.21 | entinostat -0.081 | vorinostat -0.059 | citarinostat -0.089 | silmitasertib 0.175 | [9] 0.204

MRPS16 (UniProt Q9Y3D3)
inactive: bafetinib 0.192 | [1] 0.151 | nilotinib -0.187 | [2] 0.009 | [3] -0.053 | [4] 0.049 | [5] 0.092 | tipifarnib -0.094 | mubritinib 0.16 | [10] 0.026 | [6] -0.04 | [7] -0.079 | [8] -0.05 | entinostat 0.075 | vorinostat 0.133 | citarinostat 0.057 | silmitasertib -0.063 | [11] -0.016 | [9] -0.036

MRFAP1 (UniProt Q9Y605)
inactive: bafetinib -0.045 | [1] -0.08 | nilotinib -0.174 | [2] -0.064 | dasatinib -0.054 | [3] 0.051 | [4] -0.024 | [5] 0.011 | tipifarnib -0.261 | mubritinib -0.075 | [10] 0.134 | [6] 0.01 | [7] 0.021 | [8] -0.082 | entinostat 0.014 | vorinostat 0.15 | citarinostat 0.133 | silmitasertib -0.019 | [9] -0.028

NUMBL (UniProt Q9Y6R0)
inactive: bafetinib -0.002 | [1] 0.113 | nilotinib -0.001 | [2] -0.136 | dasatinib -0.029 | [3] 0.027 | [4] 0.041 | [5] 0.097 | tipifarnib 0.068 | mubritinib 0.28 | [10] -0.101 | [6] 0.016 | [7] -0.154 | [8] 0.002 | entinostat 0.01 | vorinostat 0.078 | silmitasertib -0.037 | [11] 0.016

NOP58 (UniProt Q9Y2X3)
inactive: bafetinib 0.146 | [1] -0.154 | nilotinib 0.03 | [2] -0.194 | dasatinib 0.266 | [3] -0.142 | [4] -0.194 | [5] -0.093 | tipifarnib 0.067 | mubritinib -0.071 | [10] -0.012 | [6] 0.052 | [7] 0.316 | [8] 0.043 | entinostat -0.05 | vorinostat -0.087 | citarinostat -0.048 | silmitasertib 0.108 | [11] 0.082 | [9] -0.119

P4HA2 (UniProt O15460)
UniProt O15460, sequence (O15460 whole entry, looked up): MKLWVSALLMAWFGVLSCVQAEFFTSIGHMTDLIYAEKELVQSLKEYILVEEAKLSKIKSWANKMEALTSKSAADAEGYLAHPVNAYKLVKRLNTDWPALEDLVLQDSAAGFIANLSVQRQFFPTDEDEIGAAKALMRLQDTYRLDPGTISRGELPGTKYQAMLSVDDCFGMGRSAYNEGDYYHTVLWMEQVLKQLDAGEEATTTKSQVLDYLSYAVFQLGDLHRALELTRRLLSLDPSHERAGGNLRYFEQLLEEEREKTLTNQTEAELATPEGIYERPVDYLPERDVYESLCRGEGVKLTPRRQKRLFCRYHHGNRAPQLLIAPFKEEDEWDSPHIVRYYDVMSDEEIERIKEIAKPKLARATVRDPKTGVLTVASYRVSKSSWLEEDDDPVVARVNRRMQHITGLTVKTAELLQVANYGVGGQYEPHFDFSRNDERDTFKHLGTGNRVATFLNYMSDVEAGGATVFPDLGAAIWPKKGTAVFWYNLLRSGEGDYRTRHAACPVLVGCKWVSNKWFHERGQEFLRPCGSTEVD
inactive: bafetinib 0.012 | [1] -0.007 | nilotinib 0.056 | [2] 0.04 | dasatinib -0.057 | [3] -0.008 | [4] -0.102 | [5] -0.02 | tipifarnib 0.007 | mubritinib -0.059 | [10] -0.034 | [7] -0.129 | [8] 0.063 | entinostat -0.104 | vorinostat -0.047 | citarinostat -0.019 | silmitasertib 0.025 | [11] 0.201 | [9] -0.021

NAP1L1 (UniProt B7Z9C2)
inactive: bafetinib -0.11 | [1] -0.249 | nilotinib -0.011 | [2] -0.002 | dasatinib -0.347 | [3] -0.043 | mubritinib 0.049 | [6] -0.124 | [7] 0.028 | [8] 0.064 | vorinostat 0.23 | citarinostat 0.068 | silmitasertib 0.001 | [9] 0.179

NKAP (UniProt Q8N5F7)
UniProt Q8N5F7, sequence (Q8N5F7 whole entry, looked up): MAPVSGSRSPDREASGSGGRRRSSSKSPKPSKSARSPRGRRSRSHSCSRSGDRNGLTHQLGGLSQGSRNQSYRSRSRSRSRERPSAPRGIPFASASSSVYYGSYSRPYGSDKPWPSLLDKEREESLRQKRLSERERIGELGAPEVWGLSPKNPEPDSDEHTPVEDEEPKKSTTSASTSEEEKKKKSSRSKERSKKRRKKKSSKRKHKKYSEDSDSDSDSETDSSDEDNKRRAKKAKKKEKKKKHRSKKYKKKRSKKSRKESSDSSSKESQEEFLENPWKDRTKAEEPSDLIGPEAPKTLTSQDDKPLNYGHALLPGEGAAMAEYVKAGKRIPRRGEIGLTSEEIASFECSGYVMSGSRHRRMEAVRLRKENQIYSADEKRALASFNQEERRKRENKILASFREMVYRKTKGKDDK
inactive: bafetinib -0.016 | [1] -0.081 | nilotinib 0.059 | dasatinib 0.086 | [3] 0.015 | [4] -0.033 | [5] -0.253 | tipifarnib -0.138 | mubritinib -0.169 | [6] -0.043 | [7] 0.027 | [8] -0.028 | vorinostat 0.019 | citarinostat 0.099 | silmitasertib -0.132 | [11] 0.111 | [9] -0.144
active: [2] -0.792

NIPSNAP2 (UniProt O75323)
inactive: bafetinib 0.02 | [1] -0.012 | nilotinib 0.082 | [2] -0.003 | dasatinib 0.05 | [3] -0.033 | [4] 0.185 | [5] 0.025 | tipifarnib -0.058 | mubritinib 0.041 | [10] -0.084 | [6] -0.047 | [7] -0.004 | [8] -0.033 | entinostat 0.027 | vorinostat -0.016 | citarinostat -0.021 | silmitasertib -0.039 | [11] -0.179 | [9] 0.023

OVCA2 (UniProt Q8WZ82)
inactive: bafetinib 0.171 | [1] 0.039 | nilotinib 0.026 | [2] -0.326 | [3] -0.163 | [5] -0.003 | tipifarnib -0.059 | mubritinib -0.231 | [6] -0.067 | [7] 0.03 | vorinostat 0.08 | citarinostat -0.085 | silmitasertib 0.206 | [9] 0.08

NAP1L1 (UniProt P55209)
UniProt P55209, sequence (P55209 whole entry, looked up): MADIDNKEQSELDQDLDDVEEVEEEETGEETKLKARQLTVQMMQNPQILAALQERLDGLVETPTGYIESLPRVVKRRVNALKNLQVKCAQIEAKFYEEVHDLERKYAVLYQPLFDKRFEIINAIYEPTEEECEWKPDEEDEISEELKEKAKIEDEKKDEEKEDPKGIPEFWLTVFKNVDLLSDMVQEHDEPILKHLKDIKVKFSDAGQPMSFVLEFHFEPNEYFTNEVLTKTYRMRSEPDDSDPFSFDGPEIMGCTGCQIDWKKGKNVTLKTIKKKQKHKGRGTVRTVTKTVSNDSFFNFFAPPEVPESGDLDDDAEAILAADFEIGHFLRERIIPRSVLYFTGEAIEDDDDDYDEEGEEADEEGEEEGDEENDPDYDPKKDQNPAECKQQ
inactive: bafetinib -0.018 | [1] -0.094 | nilotinib 0.009 | [2] -0.044 | dasatinib 0.05 | [3] 0.022 | [4] -0.004 | [5] -0.039 | tipifarnib 0.001 | mubritinib -0.014 | [10] -0.084 | [6] 0.049 | [7] -0.01 | [8] -0.016 | entinostat 0.02 | vorinostat 0.008 | citarinostat -0.01 | silmitasertib 0.069 | [11] -0.038 | [9] 0.069

MYH16 (UniProt Q9H6N6)
UniProt Q9H6N6, sequence (Q9H6N6 whole entry, looked up): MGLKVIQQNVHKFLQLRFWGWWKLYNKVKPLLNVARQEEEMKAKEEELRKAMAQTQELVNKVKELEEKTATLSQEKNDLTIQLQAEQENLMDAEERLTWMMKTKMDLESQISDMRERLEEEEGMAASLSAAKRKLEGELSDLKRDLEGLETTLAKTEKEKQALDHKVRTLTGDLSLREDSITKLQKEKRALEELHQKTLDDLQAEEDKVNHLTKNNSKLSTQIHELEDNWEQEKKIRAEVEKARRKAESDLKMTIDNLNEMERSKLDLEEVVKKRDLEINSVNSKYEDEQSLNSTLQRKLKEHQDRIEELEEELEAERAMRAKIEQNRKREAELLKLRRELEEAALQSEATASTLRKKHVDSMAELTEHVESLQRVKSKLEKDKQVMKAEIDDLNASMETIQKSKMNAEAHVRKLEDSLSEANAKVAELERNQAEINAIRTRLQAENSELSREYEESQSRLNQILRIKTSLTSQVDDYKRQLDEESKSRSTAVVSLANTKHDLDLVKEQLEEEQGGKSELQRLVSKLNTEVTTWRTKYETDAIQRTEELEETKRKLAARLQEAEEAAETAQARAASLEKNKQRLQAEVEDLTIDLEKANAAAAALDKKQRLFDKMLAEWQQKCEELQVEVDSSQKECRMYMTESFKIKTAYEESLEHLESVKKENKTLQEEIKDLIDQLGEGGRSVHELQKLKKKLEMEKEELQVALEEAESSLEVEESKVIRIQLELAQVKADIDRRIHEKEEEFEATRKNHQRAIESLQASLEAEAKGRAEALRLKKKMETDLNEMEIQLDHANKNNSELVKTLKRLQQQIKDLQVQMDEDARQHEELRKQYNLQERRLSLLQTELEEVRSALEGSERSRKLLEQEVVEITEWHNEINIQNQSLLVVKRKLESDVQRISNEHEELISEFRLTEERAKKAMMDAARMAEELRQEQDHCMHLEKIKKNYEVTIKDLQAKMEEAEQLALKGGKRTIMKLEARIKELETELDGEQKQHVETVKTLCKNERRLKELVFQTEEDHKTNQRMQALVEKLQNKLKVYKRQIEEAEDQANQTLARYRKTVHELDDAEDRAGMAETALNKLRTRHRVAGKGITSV
inactive: bafetinib 0.482 | [1] 0.303 | nilotinib 0.061 | [2] 0.062 | [3] 0.088 | [4] 0.068 | tipifarnib -0.248 | mubritinib -0.025 | [10] 0.467 | [6] 0.051 | [7] -0.057 | [8] 0.051 | entinostat 0.289 | vorinostat 0.291 | silmitasertib -0.044

ORC5 (UniProt O43913)
inactive: bafetinib 0.01 | [1] 0.027 | nilotinib 0.133 | [2] -0.001 | dasatinib -0.231 | [3] -0.114 | [4] 0.067 | [5] 0.044 | tipifarnib 0.031 | mubritinib 0.045 | [10] -0.322 | [6] -0.188 | [7] -0.253 | [8] -0.058 | entinostat -0.101 | vorinostat 0.139 | citarinostat 0.039 | silmitasertib -0.072 | [9] -0.004

MOB2 isoform 3 (UniProt Q70IA6)
active: [2] -1.47
inactive: bafetinib 0.005 | [1] -0.039 | nilotinib -0.133 | [3] 0.03 | [4] -0.069 | [5] 0.056 | tipifarnib 0.013 | mubritinib -0.108 | [7] -0.251 | vorinostat 0.044 | silmitasertib 0.062 | [11] -0.368
